# Screens as filed in PubChem BioAssay.
# PLK1 PBD inh – blocks phosphopeptide binding to human PLK1 polo-box domain. 360,000 tested, 2.8% active. Plk1 PBD binding of FITC phosphopeptide, fluorescence polarization. Potency, µM, inactives show max response, negative = inhibition, hits mostly inhibitors; further: series mostly up to about 57 µM; nearly all actives have a fitted effect of over 65% in size
# KAT2A inh – inhibitors of human GCN5L2 histone acetyltransferase; Q92830; GCN5L2 HAT assay, ThioGlo1 CoA-SH fluorescence; Potency, µM (top dose mostly 58.9 µM), inactives show at the highest dose activity change, negative = inhibition, hits mostly inhibitors; 390,000 tested, 0.21% active; AID 504327
#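 Titration-based screen in which CoA formation is detected via maleimide probe ThioGlo1 (50uM) turning fluorescent on thiol reaction; substrates H3(1-25) 75uM and acetyl-CoA 70uM, GCN5L2 20nM, 20 min incubation at room temperature.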
# TDP1 block – blocks human tyrosyl-DNA phosphodiesterase 1. recombinant TDP1, AlphaScreen DNA substrate cleavage. Q9NUW8. Potency, µM (doses to about 130 µM), for the others: at the highest dose activity change, negative = inhibition, usual class: inhibitors. AID 485290. 350,000 tested, 0.28% active; further: nearly all actives have a fitted effect of over 40% in size
# Target sequence (Q9NUW8 whole entry, looked up): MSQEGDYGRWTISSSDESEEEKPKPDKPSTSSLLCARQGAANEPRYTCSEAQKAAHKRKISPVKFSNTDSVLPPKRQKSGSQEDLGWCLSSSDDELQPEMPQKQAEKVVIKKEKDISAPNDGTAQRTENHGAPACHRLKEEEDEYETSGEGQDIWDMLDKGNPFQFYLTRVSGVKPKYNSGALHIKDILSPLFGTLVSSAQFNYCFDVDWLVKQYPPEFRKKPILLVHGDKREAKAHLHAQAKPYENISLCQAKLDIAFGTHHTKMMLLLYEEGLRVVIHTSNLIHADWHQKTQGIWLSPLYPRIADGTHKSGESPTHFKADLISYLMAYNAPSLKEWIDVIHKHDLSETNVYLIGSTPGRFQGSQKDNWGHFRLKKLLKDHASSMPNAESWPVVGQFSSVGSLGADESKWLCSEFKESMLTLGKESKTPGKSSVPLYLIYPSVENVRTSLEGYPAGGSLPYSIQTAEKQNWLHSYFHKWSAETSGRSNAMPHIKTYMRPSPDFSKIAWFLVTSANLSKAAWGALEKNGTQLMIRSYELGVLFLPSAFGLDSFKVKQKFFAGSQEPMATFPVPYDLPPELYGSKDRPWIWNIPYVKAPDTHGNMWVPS
#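 Compounds were preincubated with Tdp1 (1 nM final) for 15 min at room temperature before substrate (15 nM final) started a 5 min reaction; beads (10 ug/ml final) were then added for 10 min before AlphaScreen detection.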
# TDP1 cell noCPT – qHTS for Inhibitors of human tyrosyl-DNA phosphodiesterase 1 (TDP1): qHTS in cells in absence of CPT | DT40 Tdp1-/- hTDP1 cells, no CPT, ATP luminescence, 48 h | Potency, µM (doses to about 46.2 µM), without a hit: top-dose activity change, negative = growth inhibition, most hits filed as inhibitors | 420,000 tested, 15% active | AID 686978, 2013; further: nearly all actives have a fitted effect of over 55% in size
#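 Stably hTDP1-transfected Tdp1-null chicken DT40 cells were treated with library compounds minus camptothecin and grown for at least 48 hr at 37 °C, after which cellular ATP was quantified by luminescence.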
# VDR inh – inhibitors of human vitamin D receptor; 400,000 tested, 0.93% active; P11473; Potency, µM, for the others: max response, negative = inhibition, hits mostly inhibitors; VDR-SRC2-3 peptide fluorescence polarization, 2 h
#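 FP read-out; VDR + SRC2-3 coactivator peptide; 23 nl compound by pintool; 2 h RT incubation; reagents held at 4 deg C, protected from light.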
# DT40 TDP1 CPT – growth inhibition of DT40 Tdp1-/-;hTDP1 cells with camptothecin (screen for TDP1 inhibitors). chicken DT40 Tdp1-/-;hTDP1 cells + 20 nM CPT, ATP luminescence, 48 h. Potency, µM (highest dose often 46.2 µM), for the others: at the highest dose activity change, negative = growth inhibition, actives largely listed as inhibitors. 420,000 tested, 12% active. AID 686979; further: nearly all actives have a fitted effect of over 55% in size
#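 Chicken DT40 Tdp1-/- cells stably complemented with human TDP1 were seeded at 400 cells/well in medium containing 20 nM camptothecin, exposed to pin-transferred compounds, and grown at 37 °C for at least 48 hr. Viability was read as ATP luminescence.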
# * hit, by the source's call; ? = inconclusive; nt = no result given; [ ] = remark or other dose. An excerpt weighted towards active compounds, which were near 18% of everything screened. The call rests on the fitted dose curve; in most records, active means well fitted curve in the direction sought with a large enough effect; inconclusive means small, poorly fitted or top-dose-only effect, or another doubt; inactive means no such curve, though single readings can be large; an effect the other way counts as inactive or inconclusive. On the % scale 0 is the no-effect control and ±100 the full control effect; potency means the concentration at half of the fitted maximal effect.
SMILES,PLK1 PBD inh,KAT2A inh,TDP1 block,TDP1 cell noCPT,VDR inh,DT40 TDP1 CPT
O=C(CN1C(=O)NC(CCc2ccccc2)C1=O)Nc1ccc(F)c(F)c1F (centres undefined),-12%,-9%,0%,?,-9%,26µM*
COc1ccc(CN2CCC2(C)C(=O)Nc2ccc(OC)c(OC)c2)cc1 (centres undefined),-3%,nt,nt,?,nt,?
CCCCN1C2=C(C(=O)CC(C)(C)C2)C(c2ccccc2)C2=C1c1ccccc1C2=O (centres undefined),-1%,-15%,4%,16µM*,0%,?
CCN(CC)S(=O)(=O)c1cccc(-c2n[nH]c(=S)n2/N=C/c2ccc(Br)cc2)c1,21µM*,-14%,3%,-19%,-24%,2%
OC(Cc1ccccc1Br)c1ncc(-c2cccc(C(F)(F)F)c2)[nH]1 (centres undefined),5%,nt,nt,16µM*,nt,23µM*
CCCCOc1ccc(C2OC34CCCCC3C(C#N)(C#N)C2(C#N)C(=N)O4)cc1 (centres undefined),21µM*,-11%,5%,-3%,?,-7%
CCc1c(C)sc2c1CCN(C(=O)Nc1cc(OC)c(OC)c(OC)c1)C2c1ccccc1 (centres undefined),nt,-5%,9%,?,0%,?
Cc1ccc(CNC(=O)CCSCc2ccccc2F)cc1,-6%,8%,10%,20%,-7%,-9%
COC(=O)c1cc(S(=O)(=O)N2CCN(c3ccccc3F)CC2)c[nH]1,-14%,-5%,0%,?,-5%,?
CC1(C)CC(=O)C(/C=N/n2cnc3ccccc3c2=O)=C(O)C1,-3%,1%,5%,-12%,13%,-11%
O=S(=O)(Nc1ccc(OC(F)(F)F)cc1)c1ccc(N2CCCCS2(=O)=O)cc1,nt,25%,6%,21µM*,6%,21µM*
COc1ccc(NS(=O)(=O)c2cccc(C(=O)N/N=C/c3c(F)c(F)c(F)c(F)c3F)c2)cc1,-9%,nt,nt,23µM*,16%,21µM*
COc1ccccc1N1C(=O)S/C(=C\c2cc(C)n(C)c2C)C1=O,-16%,-9%,5%,?,21%,?
CC(C)Oc1ccc(C(=O)N(Cc2ccc(N(C)C)cc2)C2CCS(=O)(=O)C2)cc1 (centres undefined),nt,1%,6%,-26%,8%,-4%
CN(C)c1ccc(NC(=O)Nc2nc(C(N)C3CCCCC3)cs2)cc1 (centres undefined),-14%,nt,nt,21µM*,nt,18µM*
N#Cc1ccsc1NC(=O)CN1CCN(c2ccccc2)CC1,-2%,-26%,3%,-29%,-13%,10%
CCn1c(C)nc2cc(C(=O)N/N=C/c3ccccc3C)ccc21,-9%,-9%,0%,-23%,1%,11%
O=C(CCCN1C(=O)/C(=C/c2cccs2)SC1=S)NNC(=O)c1ccc(F)cc1,-2%,-4%,-1%,?,21%,26µM*
CCCCCCC[C@@H](C/C=C/CCC(=O)O)OC,-6%,0%,1%,-13%,-15%,-13%
Cc1cccc(C)c1-n1nnnc1C(c1cc2ccccc2o1)N1CCN(C/C=C/c2ccccc2)CC1 (centres undefined),6%,nt,nt,23µM*,nt,18µM*
COCC1CCCN(Cc2cn(-c3ccccc3)nc2-c2ccc3c(c2)OCO3)C1 (centres undefined),-10%,-4%,6%,-28%,-6%,-12%
Cc1ccc(C)c(CNc2ccc(S(=O)(=O)N3CCCCC3)cc2)c1,-21%,-8%,0%,21µM*,-16%,15µM*
Cn1nccc1C(=O)Nc1cccc(S(=O)(=O)N2CCOCC2)c1,3%,-17%,1%,13%,-12%,0%
CC(OC(=O)/C=C/c1ccco1)C(=O)Nc1cccc([N+](=O)[O-])c1 (centres undefined),-4%,-22%,nt,18µM*,-7%,18µM*
Cc1ccc2nccnc2c1,nt,nt,nt,3.2µM*,nt,3.5µM*
SMILES,PLK1 PBD inh,KAT2A inh,TDP1 block,TDP1 cell noCPT,VDR inh,DT40 TDP1 CPT
COCCCN(C(=S)Nc1cc(Cl)cc(Cl)c1)C(C)c1ccccn1 (centres undefined),17µM*,-4%,2%,?,?,?
c1ccc2c(c1)ncc1nncn12,nt,0%,1%,-20%,-16%,-6%
Cc1cc(-c2ccc(Cl)cc2)c(C#N)c(N)n1,4%,2%,-1%,-7%,6%,5%
O=C(CCc1ccccc1)N1CCN(c2ccc([N+](=O)[O-])cc2)CC1,-5%,-8%,9%,23µM*,-5%,?
CCC1(c2ccc(F)cc2)NC(=O)N(CC(=O)c2cc(C)n(C3CC3)c2C)C1=O (centres undefined),-1%,-8%,8%,?,-20%,?
Cc1ccc(Cl)cc1N1CCN(CCCNc2ncnc3onc(-c4ccc(F)cc4)c23)CC1,nt,-27%,-4%,18µM*,10%,15µM*
COc1ccc(OC)c(N(CC(=O)Nc2ccc3c(c2)OCO3)S(=O)(=O)c2ccccc2)c1,-7%,-30%,0%,?,-1%,26µM*
CC(C)(C)c1cnnn1-c1ccc(/C=N/Nc2ccc([N+](=O)[O-])cc2)cc1,-14%,-1%,1%,13µM*,-19%,18µM*
COc1ccc(CN(C)CC(=O)Nc2ccc(SC(F)F)cc2)cc1OC,27µM*,-5%,0%,?,-19%,-23%
CCN1C[C@@H]2[C@@H]3C(=O)N(C)C(=O)[C@@H]3[C@](C)(C1=O)N2C(=O)c1ccc(F)cc1,-6%,nt,nt,-8%,-11%,-18%
CC(C)OC(=O)c1cc2c(ccn2C)n1CC(=O)N1CCC(Cc2ccccc2)CC1,-18%,-14%,12%,21µM*,-8%,?
COc1ccc(CSc2nc3ccccc3c(=O)[nH]2)cc1F,3%,-1%,-2%,?,-11%,?
COc1cccc(N2CCN(C(=O)c3cc(-c4ccc(F)cc4)[nH]c3C)CC2)c1,4%,-28%,nt,21µM*,-21%,15µM*
COc1ccc(-c2oc3c(c2C(=O)OCCCO)C(OCCO)CCC3)cc1 (centres undefined),1%,nt,nt,5%,nt,-1%
COc1ccc2c(c1)C(c1ccc3c(c1)OCO3)CC(=O)O2 (centres undefined),nt,1%[88.6 µM],6%,nt,-3%,nt
O=C(c1cc(-c2ccncc2)nc2ccc(Cl)cc12)N1CCN(Cc2ccc3c(c2)OCO3)CC1,-20%,-2%,0%,23µM*,-10%,16µM*
